# Source: PubChem BioAssay (NCI)
# This is part of a sample that, as a whole, favours compounds with a hit. Of some 83,000 tested, about 20% had one in any assay.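 The endpoint reported here, percent growth, reads 100 for growth as untreated, 0 for no net growth and -100 for all cells dead.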 Values without a mark were called inactive. Activity calls are given as the source filed them. The calls were made as follows: active = growth percent below 10; inactive = the rest.
# What was measured:
# Test in all cases: NCI-60 one-dose screen, 48 h (100 = growth as untreated, 0 = no growth, -100 = all killed)
# Conditions in all cases: 10 µM unless noted
# [1] = system: NCI-H23 lung
# [2] = system: NCI-H226 lung
# [3] = system: NCI-H322M lung
# [4] = system: HOP-62 NSCLC
# [5] = system: NCI-H460 lung
# [6] = system: HOP-92 NSCLC
# [7] = system: NCI-H522 lung
# [8] = system: A549/ATCC NSCLC
# [9] = system: 786-0 renal
# [10] = system: COLO 205 colon
# [11] = system: DU-145 prostate
# [12] = system: K-562 leukemia
# [13] = system: MALME-3M melanoma
# [14] = system: MDA-MB-231 breast
# [15] = system: SF-268 CNS
# [16] = system: SF-295 CNS
# [17] = system: SF-539 CNS
# [18] = system: UACC-257 melanoma
# [19] = system: M14 melanoma
# [20] = system: RXF 393 renal
SMILES,growth [1],growth [2],growth [3],growth [4],growth [5],growth [6],growth [7],growth [8],growth [9],growth [10],growth [11],growth [12],growth [13],growth [14],growth [15],growth [16],growth [17],growth [18],growth [19],growth [20]
COc1ccc(Cn2nc(-c3ccccc3)c3c2CCc2cnoc2-3)cc1,60.3%,105%,101%,83.5%,80.5%,61.1%,70.3%,69.4%,79.4%,88.6%,96.9%,36.3%,109%,55.6%,81%,59.5%,85.4%,90.9%,89.2%,
COc1cc(NCCN(CC(C)C)C2CCCC2)c2ncccc2c1,81.1%,92%,118%,82.9%,95.7%,95.9%,78.1%,81.7%,98.1%,101%,104%,99%,126%,79%,86%,94.1%,98.3%,91.5%,102%,
Cc1ccc(C2CC(c3cccc(Nc4ccncc4)c3)=NN2c2ccc(Cl)cc2)cc1 (stereo not drawn),-83.2% (active),-38.8% (active),-99.7% (active),-65.9% (active),-76.1% (active),-90.3% (active),-71.2% (active),-34.5% (active),-88.4% (active),-66.3% (active),-93.3% (active),-18.8% (active),-86% (active),-86% (active),-72% (active),-85.6% (active),-96.2% (active),-35.1% (active),-57.3% (active),
COc1ccc(C(=O)/C=C/c2c(OC)cc(OC)cc2OC)c(OC)c1,26.1%,69.5%,56.2%,40.4%,8.76% (active),31.5%,-6.76% (active),31.6%,26.2%,8.18% (active),18.3%,18.5%,3.17% (active),44.4%,36.5%,11.3%,8.25% (active),28.9%,4.81% (active),
O=C(Nc1nc2ccc(C(=O)N3CCN(c4ccc(Cl)c(Cl)c4)CC3)cc2s1)c1ccc(NCCc2ccccc2)c([N+](=O)[O-])c1,93.3%,87.8%,95.5%,96.6%,110%,91.7%,75.9%,97.9%,107%,108%,101%,84.2%,86.8%,86.2%,97%,96.4%,101%,99.4%,98.5%,
Cn1c(=O)c2[nH]c(CCCc3nc4c([nH]3)c(=O)n(C)c(=O)n4C)nc2n(C)c1=O,117%,105%,114%,97.4%,105%,101%,112%,105%,107%,111%,118%,105%,108%,113%,104%,111%,98.9%,114%,111%,
COc1ccc(C2=NN(C(C)=O)C(c3cn(Cc4ccc(Cl)cc4)c4ccccc34)C2)cc1 (stereo not drawn),73.3%,67.6%,83.1%,85.7%,86.9%,61.2%,69.5%,64.6%,89.4%,115%,97.4%,52.6%,72.2%,78.7%,79.9%,85.6%,82.1%,81.7%,99.4%,
COc1cccc2cc(-c3cc4ccccc4[nH]3)/c(=N/C(=S)Nc3ccc(C)cc3)oc12,67.9%,55.1%,80.1%,22%,51.1%,-6.31% (active),84.8%,79.9%,59%,99.4%,66.4%,80.4%,66.6%,39.4%,72.3%,79.5%,45.7%,103%,95%,
COc1cc(C2CC(c3cccc(Nc4ccncc4)c3)=NN2C(C)=O)cc(OC)c1OC (stereo not drawn),104%,96.8%,102%,91.1%,103%,70.1%,77.9%,98.5%,88%,95%,107%,34.7%,80%,92.8%,94.4%,94.9%,89.1%,91.5%,100%,
O=C(CN1CCOCC1)Nc1ccc2ncnc(Nc3ccc(OCc4cccc(F)c4)c(Cl)c3)c2c1,89.6%,85.1%,20.9%,84.5%,67.5%,60%,25.2%,49.9%,66.2%,66.7%,50.5%,43.9%,83.7%,71%,68.7%,73.9%,75.3%,87.9%,68.5%,
COc1ccc(C(O)c2cc3c(N)c(C(=O)Nc4ccccc4)sc3nc2C)cc1 (stereo not drawn),29.7%,51.1%,35.4%,18.8%,3.3% (active),30.3%,-55.9% (active),13.4%,29.3%,-58.9% (active),2.39% (active),3.59% (active),48.5%,-11.2% (active),28.3%,-13.3% (active),-25.8% (active),49.4%,14.3%,
Nc1nc(SN=Nc2ccc(S(N)(=O)=O)cc2)c2[nH]cnc2n1,8.88% (active),37.3%,56.4%,19.8%,4.68% (active),-6.95% (active),-9.91% (active),24.1%,15.7%,-30.6% (active),15%,,24.6%,16.9%,19.8%,12.6%,14.9%,8.28% (active),11.1%,-6.34% (active)
COc1cc(/C=C/C(=O)c2ccc(Nc3ncnc4ccccc34)cc2)cc(OC)c1,72%,80.2%,76%,139%,81.4%,87.3%,71.4%,41.2%,52.1%,151%,71.7%,4.61% (active),106%,82.9%,38.1%,60.8%,71.6%,93.5%,24.7%,
O=C(O)CNC(=O)CN1C(=O)c2ccccc2C1=O,102%,89.1%,104%,88.3%,103%,97.4%,100%,81.6%,98.4%,104%,120%,85.8%,98.6%,114%,106%,103%,107%,76.6%,92.7%,
O=C1OC(=O)C2C1CC=CC2c1ccccc1 (stereo not drawn),84.7%,90.6%,102%,78.8%,75.5%,85.3%,93.6%,88%,94.9%,93.7%,94%,,78.8%,93.7%,91.1%,95.8%,88.3%,107%,97.4%,102%
CC1=CC[C@@H]2CC[C@]3(C)[C@H](CC[C@@H]4[C@@]5(C)CCCNC(C)(C)[C@@H]5CC[C@]43C)[C@H]2[C@@H]1C,63.1%,107%,20.7%,105%,-70.4% (active),23.8%,96.1%,-14% (active),-72.5% (active),-93.5% (active),-7.26% (active),,3.21% (active),-7.94% (active),40.2%,-35.2% (active),77.5%,76.7%,15.5%,
